SARS PLpro yeast – inhibitors of SARS-CoV papain-like protease in yeast. S. cerevisiae expressing SARS-CoV PLpro, growth rescue. Potency, µM (top dose mostly 32.9 µM), inactives show top-dose activity, positive = growth rescue, hits mostly activators. actives 0.19% (n = 330,000). AID 485353; further: 0% is about no effect; nearly all actives have a fitted effect of over 55% in size
NS1 inh – blocks influenza NS1 protein function; Potency, µM (doses to about 46.1 µM), for the others: at the top dose activity, positive = more growth; actives 0.4% (n = 270,000); AID 2326; further: actives are rising curves; nearly all actives have a fitted effect of over 50% in size
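Read-out: OD600 growth recovery of NS1-expressing budding yeast. Cells grown overnight at 30C in -URA glucose medium, washed, resuspended and diluted 1:100 in 2% galactose assay medium, pH 6.0. Same strain lacking NS1 served as positive control.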
Pf growth 48h – P. falciparum growth inhibition at 48 hours (one generation). P. falciparum luciferase growth in erythrocytes, 48 h. Potency, µM (series often up to 28.7 µM), for inactives: at the highest dose activity change, negative = inhibition, actives largely listed as inhibitors. actives 5.9% (n = 310,000); active means well fitted inhibition curve with a large enough effect; inconclusive means small, poorly fitted or top-dose-only effect, or another doubt; inactive means no such curve, though single readings can be large or run the other way; further: on the % scale 0 is the no-effect control and ±100 the full control effect
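Parasite viability was followed by luminescence of a genomically integrated firefly luciferase. Cultures held 0.1% parasitemia at 2% hematocrit (final), incubated under 5% CO2 at 37 C.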
Pf growth 96h – P. falciparum growth inhibition at 96 hours. Potency, µM (titrated, usually from 28.7 µM), without a hit: at the top dose activity change, negative = inhibition, actives largely listed as inhibitors. AID 504834. actives 6.9% (n = 320,000). P. falciparum luciferase reporter growth, 96 h; active means well fitted inhibition curve with a large enough effect; inconclusive means small, poorly fitted or top-dose-only effect, or another doubt; inactive means no such curve, though single readings can be large or run the other way; further: on the % scale 0 is the no-effect control and ±100 the full control effect
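Parasite growth measured via integrated firefly luciferase reporter in P. falciparum. Infected erythrocytes at 2% hematocrit, 0.05% parasitemia final were treated 96 hours at 37 C under 5% CO2, and luminescence was read.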
Starred values were filed as active, the others as inactive; ? = inconclusive; . = no result shown; [ ] = dose if it differs, or a comment. A selection: hits, their analogues and other compounds. The true share with any hit is near 10%. Unless noted, the call rests on the fitted dose curve. Potency means the concentration at half of the fitted maximal effect.

SMILES | SARS PLpro yeast | NS1 inh | Pf growth 48h | Pf growth 96h
Cc1ccc(Cn2c(=N)c(C(=O)NCCN3CCOCC3)cc3c(=O)n4ccccc4nc32)cc1 | -7% | -2% | ? | ?
O=C(CNC(=O)c1ccco1)NCC(=O)OCc1ccc(F)cc1 | 2% | 3% | 5% | 3.3µM*
CC(NS(=O)(=O)c1ccccc1)C(c1cccs1)N1CCN(c2ccccc2)CC1 (stereo unspecified) | 0% | -62% | ? | 8.3µM*
CCCC1O[C@@H]2CC3C4CCC5=CC(=O)C=C[C@]5(C)C4C(OC(C)=O)C[C@]3(C)[C@]2(C(=O)COC(C)=O)O1 (stereo partly specified) | -9% | -1% | 9.3µM* | 1.2µM*
COc1cc(/C=C(\C#N)c2nc3ccccc3s2)cc([N+](=O)[O-])c1O | -4% | . | 20% | 9.3µM*
CCC(=O)[C@@]1(C)[C@H](C)C[C@H]2[C@@H]3CCC4=CC(=O)C=C[C@]4(C)[C@H]3[C@@H](O)C[C@@]21C | . | . | 2.3µM* | 5%
COc1ccc2ccc(O)c(CN3CC=C(c4ccccc4)CC3)c2c1 | -10% | . | 1.7µM* | ?
CCCCN(C(=O)C1CC(=O)N(c2ccc(C)cc2)C1)c1c(N)n(CCC)c(=O)[nH]c1=O (stereo unspecified) | -4% | . | -1% | 12%
O=C1c2ccccc2C(Nc2ccc(F)c(Cl)c2)N1c1ccccn1 (stereo unspecified) | -1% | -11% | . | 4.7µM*
Cc1cc(C)c(N2CCN(S(=O)(=O)N3CCCCCC3)CC2)c(C)c1 | -22% | -31% | 10µM* | .
O=C(CSc1nc2[nH]ncc2c(=O)n1-c1ccccc1Br)NCc1ccco1 | 3% | ? | 12µM* | 67%
C=C1CC2C3CC[C@@]4(OCOC45COCO5)[C@@]3(C)C(O)CC2[C@@]2(C)CCC(=O)C=C12 (stereo partly specified) | -8% | 7% | 10µM* | 13µM*
Fc1ccc(Cn2nnnc2C(c2ccc(F)cc2)N2CC=C(c3ccc(F)cc3)CC2)cc1 (stereo unspecified) | -34% | -5% | -25% | 13µM*
O=C(Cc1ccc(Br)cc1)NCc1ccccc1 | -1% | 13% | 41% | ?
COCCN(Cc1cc2cc(C)c(C)cc2nc1Cl)C(=O)N1CCOCC1 | 1% | . | ? | -13%
C/C(CC(=O)Nc1cccc2c1CCCC2)=N\NC(=O)c1ccccc1N | 4% | 13% | ? | 11%
COc1cc(CCN2C(=O)c3cccc4cccc(c34)C2=O)c(S(=O)(=O)NCCO)cc1OC | 3% | 2% | ? | ?
COc1ccccc1-n1c(SCC(=O)O)nc2c(sc(=S)n2-c2ccc(C)c(C)c2)c1=O | 0% | ? | -2% | ?
CCCc1nnc(NC(=O)CCC(=O)N2CCC(C)CC2)s1 | 1% | 4% | -6% | ?
CCCCCCN(C(=O)CCCCCN1C(=O)NC(c2cccc([N+](=O)[O-])c2)C(C(=O)OCc2ccccc2)=C1C)C(C(=O)NCCCC)c1ccc(OCC(=O)OC)c(C(=O)OC)c1 (stereo unspecified) | -1% | ? | ? | 5.2µM*
Cc1nnsc1C(=O)N1CCN(c2ccc(F)cc2)CC1 | 0% | 5% | 6% | 12%
Cc1ccc(N=Nc2c(C)[nH]n(C(N)=S)c2=O)cc1C | 0% | -38% | ? | -23%
Cc1ccc(NC(=O)CCCSc2nc3ccccc3[nH]2)cc1 | -2% | -23% | 1% | -21%
CCOc1c(Cl)cc(CNC(C)(C)CC(C)(C)C)cc1OC | 1% | -6% | 10µM* | .
Cc1ccccc1Nc1nc(N)nc(COC(=O)c2cccc(S(=O)(=O)NCc3ccccc3)c2)n1 | -15% | 7% | ? | 13µM*
SMILES | SARS PLpro yeast | NS1 inh | Pf growth 48h | Pf growth 96h
COc1ccc(S(=O)(=O)N(C)C)cc1NCC(=O)Nc1cccc(C#N)c1 | 0% | . | ? | 12µM*
CN(C)CCOC(=O)[C@@H](c1ccccc1)C1(O)CCCC1 | . | . | 36% | 48%
CCC(=O)C1CCCN(C(=O)c2ccc3nc(-c4cccc(OC)c4)oc3c2)C1 (stereo unspecified) | -1% | 1% | 217% | ?
COc1cc2c(=O)n(CCC(=O)NCC3CCCO3)c(=O)n(CC(=O)Nc3ccc(F)cc3)c2cc1OC (stereo unspecified) | 9% | -7% | -20% | ?
CC(C)n1nccc1N(Cc1ccc(Br)cc1)S(=O)(=O)c1ccccc1 | -12% | -70% | 13µM* | 5.2µM*
O=C(Nc1ccccc1-c1ccccc1)c1cccc([N+](=O)[O-])c1 | -14% | -7% | ? | 9.3µM*
COc1ccccc1N1CCN(C2CCCN(Cc3ccccc3OCCO)C2)CC1 (stereo unspecified) | ? | 2% | ? | 1.7µM*
O=C(CC1OC(=O)c2ccccc21)NNC(=O)c1ccc(F)cc1 (stereo unspecified) | 5% | . | -21% | -16%
Cc1cc(=O)oc2cc(OC(C)C(=O)Nc3ccc(N4CCCCC4)cc3)ccc12 (stereo unspecified) | -1% | 15% | ? | 8%
CC(C)[C@H](Nc1ncnc2nc[nH]c12)C(=O)O | . | 0% | . | .
CSc1ccc(CNCC(O)c2ccccc2)cc1 (stereo unspecified) | 1% | -3% | ? | 46%
O=C(Nc1cccnc1)c1ccc(Cl)c(S(=O)(=O)N2CCCCCC2)c1 | -13% | -49% | 10µM* | .
COc1ccc2c3c(c(=O)oc2c1)C1O[C@](c2ccsc2)(Cc2ccccc21)O3 | -5%[6.58 µM] | 6% | ? | ?
Cc1cc(=O)[nH]c(SCC(=O)Nc2nonc2C)n1 | 1% | -1% | 14% | 0%
Cc1ccc(OCC(=O)NCCCNC(=O)c2cnccn2)cc1C | 2% | -1% | ? | -7%
CCCN1C(=O)c2cc(C(=O)Nc3ccccc3CC)ccc2C1O (stereo unspecified) | -3% | 5% | . | 10µM*
Cc1nn2c(nc(N3CCCCC3)c3ccccc32)c1C=O | -1% | 6% | 3.3µM* | 5.2µM*
O=C(COc1ccccc1)Nc1ccccc1N1CCN(c2ccccc2)CC1 | 1% | -9% | ? | 2.9µM*
CCOC(=O)c1ccc(-c2c(-c3ccccc3OC)oc3ccccc23)cc1F | -3% | . | ? | 3.3µM*
CCC(CO)Oc1cc(NCc2ccccc2OC)c2ncn(C(C)C)c2c1 (stereo unspecified) | -3% | . | . | .
COc1ccc(Cl)cc1N(CC(=O)NCCSc1ccccn1)S(=O)(=O)c1ccccc1 | -6% | 5% | -17% | 1.7µM*
Cc1ccccc1-c1cc(C(=O)NCc2cccc(C(F)(F)F)c2)n(CC2CC(c3cccnc3)=NO2)n1 (stereo unspecified) | -6% | . | . | .
O=C(CCl)N1CCN(S(=O)(=O)Cc2ccccc2)CC1 | 3% | . | ? | 13µM*
O=C(c1ccco1)N1CCN(Cc2c(Cl)cccc2Cl)CC1 | 4% | -21% | 19% | 2.6µM*
Cc1ccc(COc2coc(CN3CCN(C(=O)c4ccco4)CC3)cc2=O)cc1 | 1% | . | 12µM* | ?
SMILES | SARS PLpro yeast | NS1 inh | Pf growth 48h | Pf growth 96h
O=C(NC1CC1)C1C2C3C4CC5C3C5C4C12 (stereo unspecified) | -7% | -14% | 5.9µM* | 7%
Cc1cc(C)n(C(C)Sc2ccccc2)n1 (stereo unspecified) | -14% | . | ? | -4%
Cc1c(CC(=O)N2C[C@H]3C[C@@H](C2)c2cccc(=O)n2C3)c(=O)oc2cc3occ(C(C)(C)C)c3cc12 | -7% | -11% | -27% | 8.3µM*
COc1cc(/C=N/NC(=O)C(Cc2c[nH]c3ccccc23)NC(=O)OCc2ccccc2)cc([N+](=O)[O-])c1O (stereo unspecified) | 15% | ? | -4% | 2%
CCOC(=O)c1cn(CC)c2ccc(Br)cc2c1=O | 11% | -61% | 5.2µM* | 12µM*
CC(C)(C)C(=O)[C@H](C(c1ccccc1)N1CCOCC1)N1CCOCC1 (stereo partly specified) | . | -3% | . | .
O=C(CSCC(=O)NC1CC1)Nc1ccc2ccccc2c1 | -4% | -13% | 13µM* | ?

Screens from PubChem.
